The values below come from PubChem BioAssay (NCI).

The panel holds about 79,000 compounds, 15% with a hit somewhere; the sample as a whole holds those more often. The source made the active and inactive calls. Rule as the data show it: active = growth inhibition above about 70%; inactive = the rest.

The first assay can be described thus: NCI Yeast Anticancer Drug Screen. Data for the cln2 rad14 strain (AID 165).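 Also: 0% = growth equal to vehicle treated cultures.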 Conditions: S. cerevisiae cln2 rad14 strain, at 50.0 µM, hits give high values. The method in brief: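 Yeast carrying cln2 and rad14 alterations (cell cycle control and DNA damage repair) were exposed to compounds. Growth inhibition was measured against vehicle-treated controls.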
As for `CCOC(=O)/C=C(\CC(=O)OCC)C(=O)OCC`, the growth inhibition is 13.4% (inactive).

Consider `Cc1cc(Cl)cc2c1NC(=O)C2(O)C(C)C(=O)c1ccc(Cl)cc1` (stereo not given), for which the growth inhibition is 99.1% (active).

Turning to `C=CS(=O)(=O)c1ccc([N+](=O)[O-])cc1`, the growth inhibition was 99.7% (active).

Consider `Oc1cc(Br)ccc1/C=N/Nc1ccccn1`, for which the growth inhibition is -21.8% (inactive).

With `CC(C)C(CC(C)(C)C)OC(=O)Nc1cccc2ccccc12` (stereo not given), the growth inhibition is 6.15% (inactive).

With `CC(=O)[O-].O=C(N/N=C/c1ccccc1[O-])c1ccccc1.[Zn+2]`, the growth inhibition is -16.9% (inactive).

For the compound `COc1cc(C2C(C(=O)Nc3ccc(Cl)c(Cl)c3)=C(C)NC(C)=C2C(=O)Nc2ccc(Cl)c(Cl)c2)ccc1O`, the growth inhibition is 88.8% (active).

Take `[Ce+3].[Cl-].[O-]/N=C(\c1ccccc1)c1ccccn1.[O-]/N=C(\c1ccccc1)c1ccccn1.[O-]/N=C(\c1ccccc1)c1ccccn1`: the growth inhibition is 76.7% (active).

For the compound `CCCCCCCCN1C(=O)c2ccccc2S1(=O)=O`, the growth inhibition was -27.6% (inactive).

Turning to `CC(=O)N(C1=C(Cl)C(=O)c2ccccc2C1=O)c1ccc(C)cc1`, the growth inhibition is 94% (active).

As to `COc1ccc(Cl)c(-c2cc(OC)c(N=N/C(=N/Nc3ccc([N+](=O)[O-])cc3)c3ccc([N+](=O)[O-])cc3)cc2Cl)c1`, the growth inhibition is 50.2% (inactive).

Take `CCOC(=O)CSC(=S)N1CCOCC1`: the growth inhibition was -32.2% (inactive).

For `CC1(C)COC(c2cccc(C(O)c3ccc(Cl)cc3)c2)=N1` (stereo not given), the growth inhibition was 40.5% (inactive).

`COc1ccc(/C=C/C(C(=O)O)C(=O)O)cc1`: the growth inhibition is 44.4% (inactive).

In the case of `COc1ccc2c(Cc3ccc(O)cc3)cncc2c1O`, the growth inhibition was 91.8% (active).

As to `COC1=CC23C=CC1[C@@H](c1ccccc1)C2=C(C)C(=O)N3C(=O)NC1CCCCC1` (stereo not given in full), the growth inhibition is 29.8% (inactive).

As to `O=c1c2c3c(sc2nc2n1N=C(c1ccc(Br)cc1)CS2)CCCC3`, the growth inhibition was -32.2% (inactive).

Take `Cc1noc(NS(=O)(=O)c2ccc(N=Nc3cc(N=Nc4ccc(S(=O)(=O)Nc5onc(C)c5C)cc4)c4c(NC(=O)C(Cl)Cl)cccc4c3O)cc2)c1C` (tested in a mixture with another compound): the growth inhibition was 63.4% (inactive).

Turning to `CC(=O)OC1=CC2(OC(C)=O)CC(C)(C)C1C1C(=O)C=CC(=O)C12` (stereo not given), the growth inhibition was 33.9% (inactive).

On to `COC1CCC(/C(C#N)=C/c2ccco2)CC1` (stereo not given), for which the growth inhibition was -0.15% (inactive).

As for `CCN(CC)CCNc1cc(C)nc2c1ccc1c2ccc2c(NCCN(CC)CC)cc(C)nc21`, the growth inhibition was 93% (active).

`O=c1sc(=S)[nH]c2ccccc12`: the growth inhibition is 71.5% (active).

For `Oc1c(Br)ccc2c(O)c(Br)ccc12`, the growth inhibition was 90.5% (active).

Consider `Nc1ccccc1CCc1ccccc1`, for which the growth inhibition was 67% (inactive).

On to `Cc1cc2c(cc1O)CC[C@@H]1[C@@H]2CC[C@]2(C)[C@@H](O)CC[C@@H]12`, for which the growth inhibition is 50.2% (inactive).

For `O=c1c2ccccc2sc2c([N+](=O)[O-])ccc(NCCNCCO)c12`, the growth inhibition is 87.2% (active).

In the case of `NC(=S)NNc1c([N+](=O)[O-])cnn(-c2ccccc2)c1=O`, the growth inhibition was 20.3% (inactive).

Take `COc1ccccc1NC(=O)c1ccccc1F`: the growth inhibition was 4.65% (inactive).

Turning to `COc1ccc(/C=C2\SC(=S)N(/C=C(/C#N)C(=O)c3ccc4ccccc4c3)C2=O)cc1OC`, the growth inhibition is 95.3% (active).

Regarding `COC(=O)C1(OC(=O)CCC(=O)O)C(=O)NC2=C1C(=O)c1ccccc1C2=O` (stereo not given), the growth inhibition was 38.5% (inactive).

With `Cc1cc(=O)c2c(ccc3cc4ccccc4cc32)[nH]1`, the growth inhibition was 43.8% (inactive).

Consider `CCc1nc(N)nc(N)c1-c1ccc(N(C)Cc2ccccc2)c([N+](=O)[O-])c1`, for which the growth inhibition is 4.05% (inactive).

For the compound `O=C1CSC(c2ccccc2O)N1c1ccc(-n2c(-c3ccccc3)nc3ccccc3c2=O)cc1` (stereo not given), the growth inhibition is 78.5% (active).

Turning to `O=C(C[P+](c1ccccc1)(c1ccccc1)c1ccccc1)c1ccc(Br)cc1`, the growth inhibition was 95.9% (active).

Take `O=NN(CCCl)C(=O)Oc1ccc(OC(=O)N(CCCl)N=O)cc1`: the growth inhibition is 83.5% (active).

Consider `Cc1cccc(C[N+](C)(C)CCCO)c1C`, for which the growth inhibition is 46.1% (inactive).

Take `CC(C)NC(=O)OCCS(=O)c1c(Cl)c(Cl)nn1C` (stereo not given): the growth inhibition is 97.7% (active).

As to `COC1=CC(=O)[C@H]2CC(C)=CC[C@]2(C)C1=O`, the growth inhibition was 84% (active).

`Oc1ccc(O)c2c(O)c3ccccc3c(O)c12`: the growth inhibition was 30.9% (inactive).

`O=[N+]([O-])c1cc(Br)cc(Br)c1O`: the growth inhibition was 82.7% (active).

Another assay can be described thus: NCI Yeast Anticancer Drug Screen. Data for the bub3 strain (AID 167). The settings on record: S. cerevisiae bub3 mutant strain, at 5.0 µM (retest, dose inferred, filed as 0.5), hits give high values. The method, boiled down: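 Mutant yeast screening strain plus compound; vehicle-treated cultures serve as the 0% inhibition reference.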
For the compound `CCOC(=O)/C=C(\CC(=O)OCC)C(=O)OCC`, the growth inhibition is 4% (inactive).

As to `Cc1cc(Cl)cc2c1NC(=O)C2(O)C(C)C(=O)c1ccc(Cl)cc1` (stereo not given), the growth inhibition was -4% (inactive).

With `C=CS(=O)(=O)c1ccc([N+](=O)[O-])cc1`, the growth inhibition is 20% (inactive).

Regarding `Oc1cc(Br)ccc1/C=N/Nc1ccccn1`, the growth inhibition was 0% (inactive).

Regarding `CC(C)C(CC(C)(C)C)OC(=O)Nc1cccc2ccccc12` (stereo not given), the growth inhibition is 11% (inactive).

`CC(=O)[O-].O=C(N/N=C/c1ccccc1[O-])c1ccccc1.[Zn+2]`: the growth inhibition is -10% (inactive).

For the compound `COc1cc(C2C(C(=O)Nc3ccc(Cl)c(Cl)c3)=C(C)NC(C)=C2C(=O)Nc2ccc(Cl)c(Cl)c2)ccc1O`, the growth inhibition was 13% (inactive).

In the case of `[Ce+3].[Cl-].[O-]/N=C(\c1ccccc1)c1ccccn1.[O-]/N=C(\c1ccccc1)c1ccccn1.[O-]/N=C(\c1ccccc1)c1ccccn1`, the growth inhibition was 41% (inactive).

Take `CCCCCCCCN1C(=O)c2ccccc2S1(=O)=O`: the growth inhibition was 25% (inactive).

For `CC(=O)N(C1=C(Cl)C(=O)c2ccccc2C1=O)c1ccc(C)cc1`, the growth inhibition was 99% (active).

As for `COc1ccc(Cl)c(-c2cc(OC)c(N=N/C(=N/Nc3ccc([N+](=O)[O-])cc3)c3ccc([N+](=O)[O-])cc3)cc2Cl)c1`, the growth inhibition is 99% (active).

Turning to `CCOC(=O)CSC(=S)N1CCOCC1`, the growth inhibition was -1% (inactive).

On to `CC1(C)COC(c2cccc(C(O)c3ccc(Cl)cc3)c2)=N1` (stereo not given), for which the growth inhibition was -21% (inactive).

As to `COc1ccc(/C=C/C(C(=O)O)C(=O)O)cc1`, the growth inhibition was 14% (inactive).

As to `COc1ccc2c(Cc3ccc(O)cc3)cncc2c1O`, the growth inhibition was -5% (inactive).

For `COC1=CC23C=CC1[C@@H](c1ccccc1)C2=C(C)C(=O)N3C(=O)NC1CCCCC1` (stereo not given in full), the growth inhibition is -8% (inactive).

Turning to `O=c1c2c3c(sc2nc2n1N=C(c1ccc(Br)cc1)CS2)CCCC3`, the growth inhibition was 11% (inactive).

Take `Cc1noc(NS(=O)(=O)c2ccc(N=Nc3cc(N=Nc4ccc(S(=O)(=O)Nc5onc(C)c5C)cc4)c4c(NC(=O)C(Cl)Cl)cccc4c3O)cc2)c1C` (tested in a mixture with another compound): the growth inhibition was 95% (active).

As for `CC(=O)OC1=CC2(OC(C)=O)CC(C)(C)C1C1C(=O)C=CC(=O)C12` (stereo not given), the growth inhibition was 4% (inactive).

With `COC1CCC(/C(C#N)=C/c2ccco2)CC1` (stereo not given), the growth inhibition is 38% (inactive).

Turning to `CCN(CC)CCNc1cc(C)nc2c1ccc1c2ccc2c(NCCN(CC)CC)cc(C)nc21`, the growth inhibition is -2% (inactive).

Take `O=c1sc(=S)[nH]c2ccccc12`: the growth inhibition is -1% (inactive).

As to `Oc1c(Br)ccc2c(O)c(Br)ccc12`, the growth inhibition is 53% (inactive).

Take `Nc1ccccc1CCc1ccccc1`: the growth inhibition is 0% (inactive).

On to `Cc1cc2c(cc1O)CC[C@@H]1[C@@H]2CC[C@]2(C)[C@@H](O)CC[C@@H]12`, for which the growth inhibition was -42% (inactive).

In the case of `O=c1c2ccccc2sc2c([N+](=O)[O-])ccc(NCCNCCO)c12`, the growth inhibition was 21% (inactive).

With `NC(=S)NNc1c([N+](=O)[O-])cnn(-c2ccccc2)c1=O`, the growth inhibition is -19% (inactive).

With `COc1ccccc1NC(=O)c1ccccc1F`, the growth inhibition is -70% (inactive).

With `COc1ccc(/C=C2\SC(=S)N(/C=C(/C#N)C(=O)c3ccc4ccccc4c3)C2=O)cc1OC`, the growth inhibition is -22% (inactive).

Consider `COC(=O)C1(OC(=O)CCC(=O)O)C(=O)NC2=C1C(=O)c1ccccc1C2=O` (stereo not given), for which the growth inhibition was -42% (inactive).

As for `Cc1cc(=O)c2c(ccc3cc4ccccc4cc32)[nH]1`, the growth inhibition is -7% (inactive).

For `CCc1nc(N)nc(N)c1-c1ccc(N(C)Cc2ccccc2)c([N+](=O)[O-])c1`, the growth inhibition is 52% (inactive).

In the case of `O=C1CSC(c2ccccc2O)N1c1ccc(-n2c(-c3ccccc3)nc3ccccc3c2=O)cc1` (stereo not given), the growth inhibition is -13% (inactive).

In the case of `O=C(C[P+](c1ccccc1)(c1ccccc1)c1ccccc1)c1ccc(Br)cc1`, the growth inhibition was 62% (inactive).

Turning to `O=NN(CCCl)C(=O)Oc1ccc(OC(=O)N(CCCl)N=O)cc1`, the growth inhibition is 56% (inactive).

Consider `Cc1cccc(C[N+](C)(C)CCCO)c1C`, for which the growth inhibition is 0% (inactive).

With `CC(C)NC(=O)OCCS(=O)c1c(Cl)c(Cl)nn1C` (stereo not given), the growth inhibition was -4% (inactive).

In the case of `COC1=CC(=O)[C@H]2CC(C)=CC[C@]2(C)C1=O`, the growth inhibition is -1% (inactive).

Take `Oc1ccc(O)c2c(O)c3ccccc3c(O)c12`: the growth inhibition was 3% (inactive).

With `O=[N+]([O-])c1cc(Br)cc(Br)c1O`, the growth inhibition was -7% (inactive).
